The text below walks through data of PubChem BioAssay AID651636 (Sanford-Burnham Center for Chemical Genomics, 2012).

Each structure is given as a SMILES string. Hit rate of the full screen: of about 360,000 compounds, about 3,000 (0.83%) were called active. No stated cut-off is given here; in the data, active means inhibition above about 38%; inactive means the rest. The entries come from a sample that favours actives as a whole.

This assay deals with G-protein coupled receptor 183 (Homo sapiens) (UniProt P32249). The experiment in a line: EBI2 receptor antagonists, beta-arrestin recruitment, primary screen, cell-based, luminescence, 7a,25-OHC stimulation, uHTS (AID 651636).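 Further: enzyme fragment complementation signal reports receptor beta-arrestin coupling in cells; 0% = agonist plus DMSO wells and 100% = wells without agonist.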 The following applies: 7a,25-OHC stimulated, at 5 µM, hits give high values. (Activated receptors often draw arrestin, which recruitment assays turn into a signal.)
Sequence of G-protein coupled receptor 183 (Homo sapiens) (P32249 whole entry, looked up, the tested form may be a part): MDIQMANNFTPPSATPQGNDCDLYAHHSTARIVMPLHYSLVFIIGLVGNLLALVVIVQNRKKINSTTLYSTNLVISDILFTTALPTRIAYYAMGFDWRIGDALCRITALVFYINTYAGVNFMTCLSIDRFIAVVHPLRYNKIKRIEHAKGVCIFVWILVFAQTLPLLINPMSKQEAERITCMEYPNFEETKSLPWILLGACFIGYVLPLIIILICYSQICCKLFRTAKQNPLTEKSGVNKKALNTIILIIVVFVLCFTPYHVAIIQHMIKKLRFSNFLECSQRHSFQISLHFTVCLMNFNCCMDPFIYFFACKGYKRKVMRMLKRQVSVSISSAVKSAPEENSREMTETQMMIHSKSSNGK
Take `CCN(Cc1ccncc1)C(=O)c1cccc(S(=O)(=O)N2CCOCC2)c1`: the inhibition (usually the drop in the measured response relative to a control, in per cent) was -5.08% (inactive).

As to `O=C(c1cc2ccccc2o1)N1CCN(Cc2ccccc2)CC1`, the inhibition is 65.2% (active).

Turning to `FC(F)(F)Oc1ccccc1C(c1nnnn1C1CCCCC1)N1CCN(C/C=C/c2ccccc2)CC1` (stereo unspecified), the inhibition was 70.3% (active).

In the case of `CCc1nccn1S(=O)(=O)c1cccc([N+](=O)[O-])c1`, the inhibition is 2.08% (inactive).

In the case of `Cc1ccc2oc(=O)c3cnn(CC(=O)N4CCN(c5ccccn5)CC4)c3c2c1`, the inhibition is 14.3% (inactive).

For the compound `Cc1cccc(OCC(O)CN2CCN(S(=O)(=O)c3ccc(C)cc3C)CC2)c1` (stereo unspecified), the inhibition is 54.6% (active).

With `O=C(O)/C=C/C(=O)NNc1ccc([N+](=O)[O-])cc1`, the inhibition is -16.6% (inactive).

As to `O=c1oc2ccccc2cc1-c1cn(-c2ccccc2)c(=S)[nH]1`, the inhibition is -9.67% (inactive).

Turning to `CN(CC(=O)Nc1ccc(Cl)cc1)C(=O)CNC(=O)c1ccc2ccccc2c1`, the inhibition was 2.02% (inactive).

As for `O=C(c1ccccc1Oc1ccccc1)N1CCN(c2ccc(F)cc2)CC1`, the inhibition is 7.76% (inactive).

Take `CCOC(=O)[C@]12CCCC=C1N(CCC1=CCCCC1)C(=O)[C@H](CC(=O)N1CCN(C(=O)c3ccco3)CC1)C2`: the inhibition was -0.759% (inactive).

`CCNC(=S)N1CCC(c2nc3cc(C)c(C)cc3[nH]2)CC1`: the inhibition was -8.84% (inactive).

Consider `COc1ccc(OC)c(Cc2cnc3nc(N)nc(N)c3c2C)c1`, for which the inhibition is -1.26% (inactive).

As to `CC(=O)c1c(C)[nH]c(C(=O)OCC(=O)Nc2c(C)n(C)n(-c3ccccc3)c2=O)c1C`, the inhibition was 8.82% (inactive).

As for `O=C(COc1ccc2c(c1)CCC2)N1CCN(c2ccc(F)cc2)CC1`, the inhibition was 44.5% (active).

Take `N#CCCCn1c(O)c(N=NC(=O)C(O)c2ccccc2)c2ccccc21` (stereo unspecified): the inhibition was 10.8% (inactive).

In the case of `CCOC(=O)N1CCN(C(=O)COC(=O)c2cccc(S(C)(=O)=O)c2)CC1`, the inhibition is -8.93% (inactive).

Take `Cc1ccc(NS(=O)(=O)c2ccc3c(c2)NC(=O)CO3)cc1`: the inhibition is -3% (inactive).

As to `N#C/C(=C\c1ccccc1)c1n[nH]c(Cn2cncn2)n1`, the inhibition is -5.28% (inactive).

Turning to `Cc1ccc(S(=O)(=O)N2[C@@H](Cc3ccccc3)CO[C@H]2CC(=O)OCc2ccccc2)cc1`, the inhibition was 23% (inactive).

Turning to `CC(C)Cc1ccc(-c2cc3nc(NCc4cccc(Cl)c4)ccn3n2)cc1`, the inhibition is 47.4% (active).

In the case of `CCCc1[nH]nc2c1C(c1ccc(Br)s1)C(C#N)=C(N)O2` (stereo unspecified), the inhibition is -18.9% (inactive).

Regarding `CN1CCc2ccccc2C1Cc1ccccc1NC(=O)c1sc2ccccc2c1Cl` (stereo unspecified), the inhibition was 65.6% (active).

As for `Cc1ccc(SCC(=O)N2CCN(c3ccc(F)cc3)CC2)cc1`, the inhibition is 62.9% (active).

Turning to `Cc1cc(F)ccc1NC(=S)NCCc1ccccc1`, the inhibition is 1.81% (inactive).

With `CCc1ccc[n+](-c2nc([O-])sc2C=O)c1`, the inhibition is 7.04% (inactive).

For `CC(Sc1nncn1C)C(=O)Nc1ccccc1-c1ccccc1` (stereo unspecified), the inhibition was -4.03% (inactive).

As for `[O-][n+]1onc2c1CCc1[nH]c(-c3ccccc3)nc1-2`, the inhibition is 3.97% (inactive).

`O=C(c1cc2ccccc2s1)N1CCN(c2ccccn2)CC1`: the inhibition is 60.8% (active).

In the case of `Cc1cccc(NC(=O)CN2CCN(C(=O)C3CCN(C(=O)/C=C/c4ccccc4)CC3)CC2)c1C`, the inhibition is 79.2% (active).

On to `COc1ccc(NC(=O)C[C@H]2C(=O)N(CCc3ccccc3)C[C@@H]2C)cc1`, for which the inhibition is 2.26% (inactive).

As to `CCNc1nc(NC(C)C)nc(OCCOC(=O)c2ccccc2)n1`, the inhibition was -0.581% (inactive).

In the case of `O=C1C=C(c2cc(C(F)(F)F)cc(C(F)(F)F)c2)C[C@@H](c2ccc3c(c2)OCO3)C1`, the inhibition is 14% (inactive).

For the compound `CC(C)CCNC(=O)CCNS(=O)(=O)c1ccc(Cl)cc1`, the inhibition is -4.48% (inactive).

Take `Cc1cc(Cl)c2oc(C(=O)N(C)C(C)c3ccccn3)c(C)c2c1` (stereo unspecified): the inhibition was 4.48% (inactive).

As to `Cn1c(CC2Sc3ccccc3NC2=O)nnc1SCC(=O)c1ccc(Cl)cc1` (stereo unspecified), the inhibition was 3.76% (inactive).

As to `COC(=O)[C@]12CCCCC=C1N(Cc1ccc3c(c1)OCO3)C(=O)[C@H](CC(=O)NCc1cccs1)C2`, the inhibition is 0.7% (inactive).

As to `CCN(CC)c1ccc(/C=N/Nc2nc(C)cc(C)n2)c(O)c1`, the inhibition was 42.4% (active).

On to `Cc1ccc([N+](=O)[O-])cc1S(=O)(=O)N1CCCN(C)CC1`, for which the inhibition was -7.92% (inactive).

Regarding `COc1cc(NC(=O)COC(=O)CSc2ccc3ccccc3c2)c(C)cc1[N+](=O)[O-]`, the inhibition is -6.04% (inactive).

Take `CCN1CCN(C(=O)CSc2ccc(C)cc2)CC1`: the inhibition was 70.3% (active).

Consider `CC(C)CC1(C)NC(=O)N(CC(=O)Nc2ccc3c(c2)OCCO3)C1=O` (stereo unspecified), for which the inhibition is 10.5% (inactive).

Turning to `Cc1sc(NC(=O)C2C3CCC(O3)C2C(=O)O)c(C(=O)OC(C)C)c1-c1ccc(Cl)cc1` (stereo unspecified), the inhibition was 2.12% (inactive).

With `Cc1cccc(NS(=O)(=O)c2ccc(C)c(C(=O)NCc3cccnc3)c2)c1`, the inhibition is -2.61% (inactive).

With `COc1ccc([N+](=O)[O-])cc1NC(=O)CC1SC(=Nc2cccc(C)c2C)N(/N=C(\C)c2ccc(C)cc2)C1=O` (stereo unspecified), the inhibition was 3.23% (inactive).

Turning to `CC(C)C(c1nnnn1C1CCCC1)N1CCN(c2ccccc2F)CC1` (stereo unspecified), the inhibition is 11.7% (inactive).

In the case of `COc1ccc(C(C#N)=C2C=CC(=NO)c3ccccc32)cc1`, the inhibition is 17.2% (inactive).

`COc1ccc(-c2cc(NC=O)c3ncc(-c4cccc(C(=O)N(C)C)c4)n3c2)c(OC)c1`: the inhibition was 52% (active).

Take `Cc1noc(C)c1-c1ccc(C(=O)NCc2ccncc2)c2occc12`: the inhibition was -22.7% (inactive).

`Cc1ccc(NC(=O)C2CC(=O)N(c3ccc4c(c3)OCCO4)C2)cc1S(=O)(=O)N1CCCCCC1` (stereo unspecified): the inhibition was 14.6% (inactive).

For the compound `O=C(CNC(=O)c1ccccc1Br)NCCSc1ccc(Br)cc1`, the inhibition was 22% (inactive).

For the compound `COc1ccc(C(c2nnnn2C2CCCC2)N2CCN(C/C=C/c3ccccc3)CC2)cc1` (stereo unspecified), the inhibition is 54.1% (active).

For `CCN(CC)S(=O)(=O)c1cccc(C(=O)NCC(=O)OCC(=O)NCc2ccccc2)c1`, the inhibition was -10.4% (inactive).

For `Cc1ccc(NC(=O)C(C)Sc2nnc(C3CC3)n2C2CC2)cc1S(=O)(=O)N1CCOCC1` (stereo unspecified), the inhibition was 6.91% (inactive).

As for `CCOc1cc(-c2noc(CCC(=O)N3CCOCC3)n2)ccc1OC`, the inhibition is -2.72% (inactive).

Regarding `COCCNc1nc2nonc2nc1N(C)Cc1ccc(C)cc1`, the inhibition was -3.45% (inactive).
